Screen size: about 3,200 compounds; about 300 (9.4%) showed activity. This excerpt belongs to a sample that is enriched for actives.
System: A673/TR/shEF
Assay: cell viability (LOESS-normalised, relative to median of negative controls) (log2 ratio); higher = more viable cells (less compound effect), active = hit call of the paper (over 3 MAD below the median)
Conditions: treatment time: 72 h
In short: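 Viability of A673/TR/shEF Ewing sarcoma cells was determined by CellTiter-Glo luminescence. The cells, at 1,500 per well in 384-well plates, were grown with or without doxycycline from 24 h before compound addition to switch on EWS-FLI1 shRNA knockdown, then exposed for three days to library compounds at two or more concentrations or to DMSO controls. Signals were LOESS-corrected plate by plate, normalised to the negative-control median and log2-transformed.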

[1] = 0.25 µM, library screen: screen1, EWS-FLI1 expression: high (no doxycycline)
[2] = 0.25 µM, library screen: screen1, EWS-FLI1 expression: low (doxycycline-induced shRNA knockdown)
[3] = 2.5 µM, library screen: screen1, EWS-FLI1 expression: high (no doxycycline)
[4] = 2.5 µM, library screen: screen1, EWS-FLI1 expression: low (doxycycline-induced shRNA knockdown)
[5] = 0.25 µM, library screen: screen2, EWS-FLI1 expression: high (no doxycycline)
[6] = 0.25 µM, library screen: screen2, EWS-FLI1 expression: low (doxycycline-induced shRNA knockdown)
[7] = 2.5 µM, library screen: screen2, EWS-FLI1 expression: high (no doxycycline)
[8] = 2.5 µM, library screen: screen2, EWS-FLI1 expression: low (doxycycline-induced shRNA knockdown)
[9] = 0.103 µM, library screen: screen3, EWS-FLI1 expression: high (no doxycycline)
[10] = 0.103 µM, library screen: screen3, EWS-FLI1 expression: low (doxycycline-induced shRNA knockdown)
[11] = 0.308 µM, library screen: screen3, EWS-FLI1 expression: high (no doxycycline)
[12] = 0.308 µM, library screen: screen3, EWS-FLI1 expression: low (doxycycline-induced shRNA knockdown)
[13] = 0.926 µM, library screen: screen3, EWS-FLI1 expression: high (no doxycycline)
[14] = 0.926 µM, library screen: screen3, EWS-FLI1 expression: low (doxycycline-induced shRNA knockdown)
[15] = 2.8 µM, library screen: screen3, EWS-FLI1 expression: high (no doxycycline)
[16] = 2.8 µM, library screen: screen3, EWS-FLI1 expression: low (doxycycline-induced shRNA knockdown)
[17] = 8.3 µM, library screen: screen3, EWS-FLI1 expression: high (no doxycycline)
[18] = 8.3 µM, library screen: screen3, EWS-FLI1 expression: low (doxycycline-induced shRNA knockdown)
[19] = 25 µM, library screen: screen3, EWS-FLI1 expression: high (no doxycycline)
[20] = 25 µM, library screen: screen3, EWS-FLI1 expression: low (doxycycline-induced shRNA knockdown)

Measured: cell viability (log2)

CCC/C=C/C=C/C1CC(O)C(O)C(=O)C1C=O (centres undefined)
inactive: [1] -0.0508 | [2] 0.0579 | [3] 0.0447 | [4] 0.105

C=C1CC[C@@H]2[C@H](CC2(C)C)C(=O)CC[C@@H]1O
inactive: [1] 0.0475 | [2] 0.00133 | [3] 0.0814 | [4] 0.0623

C=C1C(C)(C)[C@@]2(Cl)C(Cl)[C@]1(Cl)C(Cl)(Cl)C2(Cl)Cl (some centres undefined)
inactive: [1] 0.0218 | [2] 0.106 | [3] 0.0433 | [4] 0.0358

COc1ccccc1CN1CCN(Cc2ccc(OC)c(OC)c2OC)CC1
inactive: [1] 0.0684 | [2] 0.104 | [3] 0.0567 | [4] 0.0723

CC[C@H]1OC(=O)[C@H](C)[C@@H](O[C@H]2C[C@@](C)(OC)[C@@H](O)[C@H](C)O2)[C@H](C)[C@@H](O[C@@H]2O[C@H](C)C[C@H](N(C)C)[C@H]2O)[C@](C)(O)C[C@@H](C)/C(=N/OCOCCOC)[C@H](C)[C@@H](O)[C@]1(C)O
inactive: [1] 0.13 | [2] 0.107 | [3] 0.122 | [4] 0.103

C/C=C/CC(C)C(O)C1C(=O)NC(CC)C(=O)N(C)CC(=O)N(C)C(CC(C)C)C(=O)NC(C(C)C)C(=O)N(C)C(CC(C)C)C(=O)NC(C)C(=O)NC(C)C(=O)N(C)C(CC(C)C)C(=O)N(C)C(CC(C)C)C(=O)N(C)C(C(C)C)C(=O)N1C (centres undefined)
inactive: [1] 0.0736 | [2] 0.0415 | [5] 0.25 | [6] 0.127 | [3] 0.0328 | [4] 0.00672 | [7] 0.11 | [8] 0.104

CC(C)(O)[C@@H]1CC[C@](C)([C@H]2[C@@H](O)C[C@@]3(C)[C@@H]4C[C@H](O[C@@H]5O[C@H](CO)[C@@H](O)[C@H](O)[C@H]5O)[C@H]5C(C)(C)[C@@H](O[C@@H]6OC[C@@H](O)[C@H](O)[C@H]6O)CC[C@@]56C[C@@]46CC[C@]23C)O1
inactive: [9] 0.0688 | [10] 0.0886 | [11] 0.0588 | [12] 0.038 | [13] 0.056 | [14] 0.105 | [15] 0.044 | [16] -0.00938 | [17] 0.0806 | [18] 0.0911 | [19] 0.0188 | [20] 0.0301

CC(=O)O[C@H]1CC[C@@]2(C)[C@@H](CC[C@@H]3[C@@H]2CC[C@]2(C)[C@@H]4[C@H](C[C@@H]32)O[C@]2(CC[C@@H](C)CO2)[C@H]4C)C1
inactive: [1] 0.0876 | [2] 0.0708 | [3] 0.176 | [4] 0.151

CC1=C(Cl)C(O)=CC(=O)C12Oc1cc(O)c(Cl)c(C)c1C2=O (centres undefined)
inactive: [1] 0.0863 | [2] 0.0945 | [3] 0.127 | [4] 0.13

CSCC[C@H](NC=O)C(=O)N[C@@H](Cc1ccccc1)C(=O)O
inactive: [1] 0.0894 | [2] 0.169 | [3] 0.0791 | [4] 0.113

C/C=C(/C)C(=O)O[C@@H]1c2c(ccc3ccc(=O)oc23)OC(C)(C)[C@@H]1OC(C)=O
inactive: [1] -0.0115 | [2] 0.00938 | [3] 0.181 | [4] 0.0803

C[C@@H]1O[C@@H](O[C@H]2[C@H](O[C@H]3CC[C@@]4(C)[C@@H](CC[C@]5(C)[C@@H]4CC=C4[C@@H]6CC(C)(C)CC[C@]6(C(=O)O)CC[C@]45C)[C@]3(C)CO)OC[C@H](O)[C@@H]2O)[C@H](O)[C@H](O)[C@H]1O
inactive: [1] 0.0421 | [2] 0.11 | [3] 0.089 | [4] 0.0617

CC(=O)N1CCN(c2nc(-c3ccccc3)c3cc(Br)ccc3n2)CC1
inactive: [1] 0.0769 | [2] 0.0692 | [3] 0.115 | [4] 0.105

COc1ccccc1/C=C/c1nc(O)c([N+](=O)[O-])c(=O)[nH]1
inactive: [1] 0.123 | [2] 0.138 | [3] 0.0902 | [4] 0.00102

CCOC(=O)c1c[nH]c2ccc(OC)cc2c1=O
inactive: [1] 0.15 | [2] 0.1 | [3] 0.112 | [4] 0.121

CC(C)[C@@H](C)/C=C/[C@@H](C)[C@H]1CC[C@H]2C3=CC=C4C[C@@H](O)CC[C@]4(C)[C@H]3CC[C@]12C
inactive: [1] 0.0837 | [2] 0.11 | [3] 0.0787 | [4] 0.0538

COc1cc(Nc2c(C#N)cnc3cc(OCCCN4CCN(C)CC4)c(OC)cc23)c(Cl)cc1Cl
inactive: [9] 0.00802 | [10] 0.123 | [11] 0.0466 | [12] 0.063 | [13] 0.0151 | [14] 0.16 | [15] -0.0156 | [16] 0.139 | [17] -0.148 | [18] -0.136
active: [19] -1.59 | [20] -0.647

COc1cc2c(Oc3ccc4[nH]c(C)cc4c3F)ncnc2cc1OCCCN1CCCC1
inactive: [9] 0.0825 | [10] 0.0561 | [11] 0.034 | [12] 0.013 | [13] 0.0586 | [14] 0.0142 | [15] 0.0459 | [16] 0.0297 | [17] -0.077 | [18] 0.092 | [19] 0.0238 | [20] 0.0041

COc1cc(C(=O)OCCCN2CCCN(CCCOC(=O)c3cc(OC)c(OC)c(OC)c3)CC2)cc(OC)c1OC
inactive: [5] 0.105 | [6] 0.0948 | [7] 0.199 | [8] 0.123

O=C(O)CSc1nnc(-c2ccc(Cl)cc2Cl)n1-c1ccccc1
inactive: [1] 0.109 | [2] 0.165 | [3] 0.15 | [4] 0.122

COc1c(C(=O)O)ccc2c1CCC(C)(C)O2
inactive: [1] 0.0873 | [2] 0.0519 | [3] 0.206 | [4] -0.0164

CCOc1ccc(C(=O)Nc2ccc(NC(=O)CC)cc2)cc1Cl
inactive: [1] 0.102 | [2] 0.0179 | [3] 0.0812 | [4] -0.0835

CCOc1cc2ncc(C#N)c(Nc3ccc(OCc4ccccn4)c(Cl)c3)c2cc1NC(=O)/C=C/CN(C)C
active: [17] -0.204 | [18] -0.529
inactive: [9] 0.0468 | [10] 0.0085 | [11] -0.038 | [12] -0.0155 | [13] -0.0139 | [14] -0.00326 | [15] -0.0436 | [16] -0.282 | [19] -0.035 | [20] -0.415

CCOc1ccc(C(=O)Nc2cccc(OC)c2)cc1Cl
inactive: [1] 0.0358 | [2] 0.0408 | [3] 0.151 | [4] 0.0428

CCOc1cc2ncc(C#N)c(Nc3ccc(F)c(Cl)c3)c2cc1NC(=O)/C=C/CN(C)C
inactive: [9] 0.06 | [10] 0.0264 | [11] 0.0695 | [12] 0.0377 | [13] 0.0744 | [14] -0.098 | [17] -0.14 | [18] -0.477
active: [15] -0.201 | [16] -0.422 | [19] -1.43 | [20] -0.678

COc1cccc(-n2c(C)c(C(C)=O)c(C(C)=O)c2C)c1
inactive: [1] -0.0313 | [2] 0.00668 | [3] 0.0772 | [4] -0.0891

COc1cc(C(=O)NC2CCCCC2)c([N+](=O)[O-])cc1OC
inactive: [1] 0.122 | [2] 0.0996 | [3] 0.157 | [4] 0.0416

CC(=O)O[C@]1(C(=O)CO)[C@H](C)C[C@H]2[C@@H]3CCC4=CC(=O)C=C[C@]4(C)[C@@]3(F)[C@@H](O)C[C@@]21C
inactive: [1] 0.0305 | [2] -0.118 | [3] 0.0736 | [4] -0.0945

COc1ccc(/C=C(/NC(=O)c2ccccc2)C(=O)N2CCCCCC2)cc1OC
inactive: [1] 0.12 | [2] 0.0586 | [3] 0.088 | [4] 0.085

CC(C(=O)O)[C@H]1CCC2C3CC=C4C[C@@H](O)CC[C@]4(C)C3CC[C@@]21C (some centres undefined)
inactive: [1] 0.0415 | [2] 0.0559 | [3] 0.0699 | [4] -0.0298

CC1(C)CC(=O)C2=C(C1)Nc1ccccc1N(C(=O)Cc1ccc(Cl)cc1)C2c1cccnc1 (centres undefined)
inactive: [1] 0.0404 | [2] 0.0353 | [3] 0.127 | [4] 0.0963

CC1=C(C(=O)Nc2ccccc2Cl)C(c2ccc(F)cc2)NC(=O)N1 (centres undefined)
inactive: [1] 0.153 | [2] 0.0871 | [3] 0.0947 | [4] -0.018

CC1(C)CC2C1CCC1(CBr)CCC3C(CC(=O)O)C(=O)OC32C1 (centres undefined)
inactive: [1] 0.146 | [2] 0.038 | [3] 0.195 | [4] 0.152

CCN(CC)CCNC(=O)c1ccc(N)cc1
inactive: [1] 0.0893 | [2] 0.128 | [5] 0.138 | [6] 0.0499 | [3] 0.121 | [4] 0.267 | [7] 0.308 | [8] 0.0657

CCN(CC)CCNC(=O)c1cc(S(C)(=O)=O)ccc1OC
inactive: [1] 0.0293 | [2] 0.172 | [5] 0.198 | [6] 0.0568 | [3] 0.105 | [4] 0.182 | [7] 0.192 | [8] 0.0888

CCN(CC)CCNC(=O)c1c(C)[nH]c(/C=C2\C(=O)Nc3ccc(F)cc32)c1C
active: [19] -0.697 | [20] -0.541
inactive: [9] 0.0562 | [10] 0.0683 | [11] 0.0856 | [12] 0.0784 | [13] -0.0103 | [14] 0.0749 | [15] -0.00223 | [16] 0.0762 | [17] -0.0922 | [18] 0.071
